Active and inactive are the calls of the source. The calls were made as follows: active = hit-call score of the fitted dose curve at least 0.9, where 1 is the maximum; inactive = score below 0.9.
These compounds were tested on Hypoxia-inducible factor 1-alpha (Homo sapiens) (UniProt Q16665) (assay: LTEA_HepaRG_HIF1A: Life Technologies and Expression Analysis (LTEA) Assay for Hypoxia-inducible factor 1 (HIF1A) Trancription factor using HepaRG (AID 2283503;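 also: HIF1A transcript by TaqMan qRT-PCR normalized to ACTB GAPDH and POLR2A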)). Settings: mRNA level, 48 h; actives raise or lower the signal.
Chain of Hypoxia-inducible factor 1-alpha (Homo sapiens) (Q16665 whole entry, looked up): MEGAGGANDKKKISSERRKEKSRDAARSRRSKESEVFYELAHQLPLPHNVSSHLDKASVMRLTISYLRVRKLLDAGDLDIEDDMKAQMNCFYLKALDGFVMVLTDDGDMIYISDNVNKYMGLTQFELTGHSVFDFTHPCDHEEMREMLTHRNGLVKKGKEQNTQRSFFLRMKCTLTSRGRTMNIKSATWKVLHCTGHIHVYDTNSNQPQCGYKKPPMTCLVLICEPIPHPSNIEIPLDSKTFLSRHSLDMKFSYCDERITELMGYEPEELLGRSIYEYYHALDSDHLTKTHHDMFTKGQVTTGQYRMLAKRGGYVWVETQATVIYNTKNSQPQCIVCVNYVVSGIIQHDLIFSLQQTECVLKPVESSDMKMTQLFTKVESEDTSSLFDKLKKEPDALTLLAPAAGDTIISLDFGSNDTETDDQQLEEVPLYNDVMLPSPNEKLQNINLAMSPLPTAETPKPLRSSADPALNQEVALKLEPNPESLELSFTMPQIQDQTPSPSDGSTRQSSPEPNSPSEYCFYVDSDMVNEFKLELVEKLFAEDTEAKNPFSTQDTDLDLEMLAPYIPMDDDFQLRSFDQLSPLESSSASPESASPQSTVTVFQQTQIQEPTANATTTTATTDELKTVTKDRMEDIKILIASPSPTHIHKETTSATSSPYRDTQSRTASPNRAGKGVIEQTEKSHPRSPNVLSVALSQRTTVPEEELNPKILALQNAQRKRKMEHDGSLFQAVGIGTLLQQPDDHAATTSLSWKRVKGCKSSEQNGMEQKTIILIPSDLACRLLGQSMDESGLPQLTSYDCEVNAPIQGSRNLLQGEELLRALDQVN
Description: LTEA_HepaRG is a cell based, multiplexed-readout assay that uses HepaRG, a human liver cell line, with measurements taken at 48 hours after chemical dosing on a 96-well plate.LTEA_HepaRG_HIF1A is one of 102 assay component(s) measured in the LTEA HepaRG cell culture assay. It is a marker of Cell proliferation, survival, death.Data from the assay component LTEA_HepaRG_HIF1A was analyzed into 1 endpoint. This assay endpoint, LTEA_HepaRG_HIF1A, was analyzed with bidirectional fitting relative to DMSO as the negative control and baseline of activity. Using a type of inducible reporter, measures of mRNA induction for gain or loss-of-signal activity can be used to understand regulation of transcription factor activity. To generalize the intended target to other relatable targets, this assay endpoint is annotated to the dna binding intended target family, where the subfamily is basic helix-loop-helix protein.
A total of 1060 chemcials from the ToxCast library were tested in eight-point concentration-response experiments. Cell culture and cytotoxicity assays were conducted at Thermo Fisher Scientific's Custom Services facility (Madison, WI). A single lot of human HepaRG cells (Thermo Fisher Scientific, Frederick, MD) was used for the cell culture experiments. 96-well format collagen type I coated plates of human HepaRG cells were prepared using established methods. Briefly, cryopreserved HepaRG cells were thawed, plated at a density of approximately 100,000 cells/well in HepaRG Thaw, Plate, and General Purpose media (HPRG770, Thermo Fisher Scientific), and incubated for 48 hours. 0.5% DMSO was selected as vehicle control to balance the requisite need of DMSO in HepaRG cultures to maintain differentiation (for example, baseline metabolism, proportions of hepatocytes vs. cholangiocytes), while enabling further hepatic receptor pathway activation (for example, PXR and CAR) in response to chemical exposure. 48 hours after plating, the culture medium was replaced with HepaRG Serum-Free Incudtion Media. Cells were exposed to each test chemical in duplicate and maintained in CO2 incubators for another 48 hours. Chemical plates were thawed to room temperature and 200x concentrations of treatment groups were prepared. 8-point conentration-reponse curves were made with the highest exposure at 100 uM, followed by half-log dilutions, all in 0.5% DMSO. Each test plate contained variouse controls, induction positive controls (1mM phenobarbital), cytotoxicity positive controls ([…] aflatoxin B1), vehicle controls (0.5% DMSO), and total lysis controls (0.5% DMSO). Cell morphology images were taken using an Essen IncuCyte FLR automated microscope, with six 96-well plates imaged in about 24 minutes. Images were captured and exported and JPEG files. Spent culture media was transfered to black-well plates for the LDH assay, and remaining media was sorted at -80 C for later use. Cells were treated with RLT buffer and frozen until shipped for gene expression analysis. Total RNA was isolated from the cell suspension in 75 uL of Buffer RLT (Qiagen, Germantown, MD 20874) by Quintiles/Expression Analysis (Durham, NC) using a custom isolation procedure. Total RNA from each plate well was transferred to a preamplification plate. Fluidigm's 96.96 Dynamic ArrayTM (Fluidigm, Amsterdam, the Netherlands) technology was used for gene expression analyses by quantitative reverse transcription polymerase chain reaction (qRT-PCR, performed by Quintiles/Expression Analysis, Durham, NC)89. Standard TaqManTM Assays (Applied Biosystems/ThermoFisher Scientific, Foster City, CA) were used to assess the expression of 93 genes selected based on their selectivity and sensitivity to important hepatic receptors known to be modulated by environmental chemicals; importance in human hepatocyte functionality; and hepatotoxicity. […]
In the case of C1N2CN3CN1CN(C2)C3, the outcome is reported as “inactive”. COc1cccc(-c2ccc(/C=C\CN3CCCCCC3)cc2Cl)c1 was tested, and the AC50 was 83 µM (active). In the case of O=C(O)CC(O)C(=O)O (stereo not given), the outcome is reported as “inactive”. With Nc1cccc(N)c1 the outcome was “inactive”. For CCN(C(=O)c1cc(C)cc(OC[C@H](C)Nc2ccncc2)c1)C(C)C, the outcome was “inactive”. For On1ccccc1=S, the outcome was “inactive”. CC(C)=CCCC(C)CCO (stereo not given) was tested, and the outcome was “inactive”. For CC(C)CCO, the outcome was “inactive”. O=c1[nH]c2ccc(S(=O)CCN3CCC(Cc4ccc(F)cc4)CC3)cc2o1 (stereo not given) was tested, and the outcome was “inactive”. CC1(C)C(=O)N(Br)C(=O)N1Br was tested, and the outcome was “inactive”. For COC(=O)c1c(Cl)c(Cl)c(C(=O)OC)c(Cl)c1Cl, the outcome was “inactive”. In the case of CCC(C)(C)C(=O)O[C@H]1C[C@@H](C)C=C2C=C[C@H](C)[C@H](CC[C@@H]3C[C@@H](O)CC(=O)O3)[C@H]21, the outcome is reported as “inactive”. In the case of CCCCCCCCO, the outcome is reported as “inactive”. For Cc1[nH]cnc1C[C@H]1CCc2c(C)c3ccccc3n2C1=O, the AC50 was 24.3 µM (active). Cc1ccc(C)c(O)c1 was tested, and the outcome was “inactive”. Fc1ccccc1[C@@H](F)COC1CCC(Nc2ncnc3[nH]ncc23)CC1 (stereo not given in full) was tested, and the AC50 was 33.1 µM (active). In the case of C=CC(=C)CCC=C(C)C, the outcome is reported as “inactive”. In the case of CCOC(=O)COc1ccc2c(c1)CC(NCC(O)c1cccc(Cl)c1)CC2 (stereo not given), the outcome is reported as “inactive”. COC(=O)c1ccccc1O was tested, and the outcome was “inactive”. In the case of C=CCCCCCCCCC(=O)O, the outcome is reported as “inactive”. CN(C)c1ccc(N=NS(=O)(=O)O)cc1 was tested, and the outcome was “inactive”. CCCN(C1CCN(C(=O)C2CCNCC2)CC1)[C@@H]1CCc2ccc(OC)cc2C1 was tested, and the AC50 was 88.2 µM (active). COc1ccc(-n2nc(C(F)F)cc2-c2ccc(S(C)=O)cc2)cc1 (stereo not given) was tested, and the outcome was “inactive”. For COc1ccc(/C=C/S(=O)(=O)NC(=O)c2ccc(C)cc2Cl)cc1, the outcome was “inactive”. For CC(C)c1cccc(C(C)C)c1N1C(=O)c2ccc(O)cc2C1=O, the outcome was “inactive”. CCOC(=O)c1ccc(C2CCC(NC[C@H](O)COc3ccc(O)c(NS(C)(=O)=O)c3)CC2)cc1 (stereo not given in full) was tested, and the outcome was “inactive”. For CC(C)CCCCCCCOC(=O)CCCCC(=O)OCCCCCCCC(C)C, the outcome was “inactive”. O=C(O)c1cccc(N(Cc2cccnc2)c2ccc(OC(F)F)c(OC(F)F)c2)c1 was tested, and the outcome was “inactive”. In the case of CC[C@H](C)C(=O)O[C@H]1C[C@@H](C)C=C2C=C[C@H](C)[C@H](CC[C@@H]3C[C@@H](O)CC(=O)O3)[C@H]21, the outcome is reported as “inactive”. CCOCCO was tested, and the outcome was “inactive”. For CCCCCCCCCCCCCCCO, the outcome was “inactive”. CC(C)CC(C)(O)C#CC(C)(O)CC(C)C (stereo not given) was tested, and the outcome was “inactive”. For CNCc1ccc(NC(=O)c2c[nH]c3c2C(=O)CCC3)cc1, the outcome was “inactive”. For CCCCCCc1ccc(O)cc1O, the outcome was “inactive”. CC(=O)c1ccc2c(c1)[C@H](NC(=O)c1ccc(F)cc1)[C@@H](O)C(C)(C)O2 was tested, and the outcome was “inactive”. In the case of CC1=CC(=O)CC(C)(C)C1, the outcome is reported as “inactive”. In the case of CNS(=O)(=O)c1cc(C(=O)N2CCC(CCN3C4CCC3CC(n3c(C)nc5ccccc53)C4)(c3cccc(F)c3)CC2)c(Cl)cc1F (stereo not given), the outcome is reported as “inactive”. For CCn1nc(Cc2ccccc2)cc1C1CCN(C[C@H]2C[C@H](N(C)[C@@H](C(=O)O)C(C)C)C[C@@H]2c2cccc(F)c2)CC1, the outcome was “inactive”. With O=C(O)c1cccc(Oc2ccccc2)c1 the outcome was “inactive”. For CCCC(=O)OCC, the outcome was “inactive”.
